Assay outcomes deposited in PubChem by several laboratories.
PriA SSB inh = K. pneumoniae PriA-SSBct interaction inhibition | AlphaScreen SSBct-PriA binding, biotinylated peptide | inhibition, % at 33 µM | actives 0.6% (n = 430,000); in the data active means inhibition mostly above about 37%, no sharp cut-off; inactive means mostly below about 20%;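 further: plate controls were negative control peptide for no effect and reference peptide for full effect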
VHR inh abs = blocks human VHR1 dual specificity phosphatase; actives 0.52% (n = 290,000); recombinant VHR phosphatase, pNPP absorbance; inhibition, % at 13.3 µM; in the data active means inhibition above about 50%
Target sequence (P51452 whole entry, looked up): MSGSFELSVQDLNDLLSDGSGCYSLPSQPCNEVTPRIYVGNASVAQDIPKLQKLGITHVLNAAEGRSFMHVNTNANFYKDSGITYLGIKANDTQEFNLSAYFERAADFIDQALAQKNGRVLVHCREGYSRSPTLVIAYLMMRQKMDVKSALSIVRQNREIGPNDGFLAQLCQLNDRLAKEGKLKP
Vc quorum ag = quorum light induction in luxS cqsA deficient V. cholerae; activation, % at 18.7 µM; V. cholerae BH1578 lux reporter, luminescence, 6 h; actives 0.16% (n = 350,000); in the data active means activation mostly above about 9.7%, no sharp cut-off
CCHF vOTU inh-1 = blocks the CCHF virus ovarian tumor domain protease; actives 0.55% (n = 370,000); inhibition, % at 11.5 µM; CCHFV vOTU protease, Pep-AMC fluorescence; further: 0% = vehicle wells with enzyme and 100% = no enzyme wells
PrPC TRFRET = cell surface PrPC inhibition, primary TR-FRET screen | TR-FRET read-out | inhibition, % at 13.8 µM | actives 0.43% (n = 370,000); in the data active means inhibition above about 24%; further: 0% = median of the test wells and 100% = reference compound wells
TcdB GH inh = inhibitors of Clostridioides difficile toxin B glycohydrolase. TcdB glycohydrolase enzymatic assay, plate reader. actives 0.24% (n = 350,000). P18177. AID 652162. inhibition, % at 9.99 µM; in the data active means inhibition above about 10%
CCHF vOTU inh-2 = confirmation of CCHF virus vOTU protease inhibitors. shares compounds with CCHF vOTU inh-1. Recombinant CCHFV vOTU, Pep-AMC fluorescence. inhibition, % at 11.5 µM. actives 17% (n = 1,900)
* hit, by the source's call. Most compounds without a hit are left out; they make up all but 1.5% or so of the library. Unless noted, no stated cut-off is given here; in the data, active means inhibition above about 30%; inactive means the rest.

How did CCCCCCCCN1C(=O)[C@@H](CC(=O)NCc2ccc(C)o2)C[C@@]2(C(=O)OC)C1=C[C@H](C(C)C)O[C@@H]2C1CC1 do in these assays?
CCHF vOTU inh-1: 30*; PrPC TRFRET: -2; CCHF vOTU inh-2: 27

What do the screens show for `Cc1c(C#N)c(O)[nH]c(=O)c1N=Nc1ccc(Cl)c(C(=O)O)c1`?
PriA SSB inh: -2; Vc quorum ag: -2; CCHF vOTU inh-1: 31*; PrPC TRFRET: -50; TcdB GH inh: 1; CCHF vOTU inh-2: -3

How did C=CCNC(=S)NNC(=O)c1ccc(Br)cc1 do in these assays?
PriA SSB inh: 2; VHR inh abs: 23; Vc quorum ag: 0; CCHF vOTU inh-1: 17; PrPC TRFRET: -3

What do the screens show for `COc1ccc(OC)c(Nc2cc3ccccc3c(=O)[nH]2)c1`?
PriA SSB inh: -8; Vc quorum ag: -4; CCHF vOTU inh-1: 99*; PrPC TRFRET: -3; TcdB GH inh: -1; CCHF vOTU inh-2: 90*

Results for Cc1ccc(S(=O)(=O)N2CCOC23CCN(C(=O)c2cc(Cl)ccc2Cl)CC3)cc1 ?
PriA SSB inh: 10; VHR inh abs: -13; Vc quorum ag: 0; CCHF vOTU inh-1: 11; PrPC TRFRET: 5; TcdB GH inh: 0

How did COc1ccc(-c2cc3ccccc3n2CC(O)CN2CCCCC2)cc1 (centres undefined) do in these assays?
PriA SSB inh: 8; VHR inh abs: 14; Vc quorum ag: inactive; CCHF vOTU inh-1: 16; PrPC TRFRET: 4; TcdB GH inh: 1

What do the screens show for `CN(CCc1ccccc1)C(=O)c1cc(COc2cccc(C(F)(F)F)c2)on1`?
PriA SSB inh: -52; VHR inh abs: -13; Vc quorum ag: -1; CCHF vOTU inh-1: 30*; PrPC TRFRET: -7; TcdB GH inh: 0; CCHF vOTU inh-2: 13

Results for C#CCOc1ccc(/C=C2/C(=O)N(c3ccc(S(N)(=O)=O)cc3)N=C2C)cc1OC ?
Vc quorum ag: inactive; CCHF vOTU inh-1: 29; PrPC TRFRET: 2; TcdB GH inh: -1

What do the screens show for `CC(C)C(=O)Nc1ccc(C(=O)N/N=C/c2cc(Br)cc(Br)c2O)cc1`?
VHR inh abs: 16; Vc quorum ag: 0; CCHF vOTU inh-1: 32*; PrPC TRFRET: 7; TcdB GH inh: 0; CCHF vOTU inh-2: -3

What do the screens show for `Cc1[nH][nH]c(=O)c1C(c1ccc(-c2cccc(C(=O)O)c2)o1)c1c(C)[nH][nH]c1=O`?
PriA SSB inh: -6; VHR inh abs: 30; Vc quorum ag: -1; CCHF vOTU inh-1: 40*; PrPC TRFRET: 3; TcdB GH inh: -1; CCHF vOTU inh-2: -14

Results for Cc1cc(C(F)(F)F)nc(SCc2ccc(C(=O)O)o2)n1 ?
PriA SSB inh: -24; VHR inh abs: 25; Vc quorum ag: 5; CCHF vOTU inh-1: 41*; PrPC TRFRET: -2; CCHF vOTU inh-2: -10

What do the screens show for `O=C(Nc1ccccc1Cl)c1cc(C2CCCCN2S(=O)(=O)c2ccccc2)on1` (centres undefined)?
Vc quorum ag: 0; CCHF vOTU inh-1: 9; PrPC TRFRET: 6; TcdB GH inh: 0

How did CC1=C(N2CC2)C(=O)C(CO)=C(N2CC2)C1=O do in these assays?
PriA SSB inh: -20; Vc quorum ag: 6; CCHF vOTU inh-1: 35*; PrPC TRFRET: -39; TcdB GH inh: -1; CCHF vOTU inh-2: 5

Results for CCCCCCCCN1C(=O)[C@@H](CC(=O)N2CCN(C(=O)OCC)CC2)C[C@@]2(C(=O)OC)C1=C[C@H](C(C)C)O[C@@H]2C1CC1 ?
CCHF vOTU inh-1: 33*; PrPC TRFRET: 1; CCHF vOTU inh-2: 17

How did Nc1c(O)cccc1C(=O)O do in these assays?
PriA SSB inh: -18; Vc quorum ag: -1; CCHF vOTU inh-1: 30*; PrPC TRFRET: -15; TcdB GH inh: -11; CCHF vOTU inh-2: 1

What do the screens show for `Cc1cc(Br)cn2c(Cc3ccccc3C(F)(F)F)c(-c3ccco3)nc12`?
CCHF vOTU inh-1: 30*; PrPC TRFRET: 20; TcdB GH inh: -1; CCHF vOTU inh-2: 11

How did CCCc1cc(=O)[nH]c(-n2nc(C)cc2C)n1 do in these assays?
PriA SSB inh: 12

How did COc1ccc(CCC(=O)NCc2cc(-c3ccccc3)on2)cc1 do in these assays?
PriA SSB inh: -8

What do the screens show for `O=C(Nc1nc(-c2ccccn2)cs1)c1ccc(C(=O)c2ccccc2)cc1`?
PriA SSB inh: 32

What do the screens show for `COc1cc(/C=C2\C(=O)N(c3ccc(S(N)(=O)=O)cc3)N=C2C)ccc1OC(=O)c1ccco1`?
PriA SSB inh: 24; VHR inh abs: 34; Vc quorum ag: 1; CCHF vOTU inh-1: 48*; PrPC TRFRET: 2; TcdB GH inh: -1; CCHF vOTU inh-2: -3

What do the screens show for `O=C(Cc1ccc(Br)cc1)NNC(=O)c1cccs1`?
PriA SSB inh: 5; Vc quorum ag: inactive; CCHF vOTU inh-1: 0; PrPC TRFRET: 3; TcdB GH inh: -1

Results for Cc1ccc(Cc2c(-c3cccc(Br)c3)nc3ccc(Cl)cn23)cc1 ?
CCHF vOTU inh-1: 40*; PrPC TRFRET: -5; TcdB GH inh: 2; CCHF vOTU inh-2: -5

Results for CCn1c(=NC(=O)c2ccnn2C)sc2cc3c(cc21)OCO3 ?
PriA SSB inh: 13

Results for CCN1CCN(Cc2ccc(NC(=O)c3ccc(C)c(NC(=O)c4nccn4C)c3)cc2C(F)(F)F)CC1 ?
PriA SSB inh: -3; VHR inh abs: -5; Vc quorum ag: inactive; CCHF vOTU inh-1: 12; PrPC TRFRET: 1; TcdB GH inh: 1

How did O=C1Cc2ccccc2C(=O)N1CCc1ccccc1 do in these assays?
PriA SSB inh: 10; VHR inh abs: 25; Vc quorum ag: 0; CCHF vOTU inh-1: 100*; PrPC TRFRET: 2; TcdB GH inh: 1; CCHF vOTU inh-2: 102*

How did CCCCCCN1C[C@H](n2cc(COC(=O)c3ccccc3)nn2)[C@@H](O)C[C@@H]1c1ccc(C)cc1 do in these assays?
Vc quorum ag: 0; CCHF vOTU inh-1: 37*; PrPC TRFRET: -4; TcdB GH inh: 0; CCHF vOTU inh-2: 8

How did Cc1ccc(C(=O)Nc2nnc(-c3ccco3)o2)cc1 do in these assays?
PriA SSB inh: 1; VHR inh abs: -1; Vc quorum ag: 0; CCHF vOTU inh-1: -13; PrPC TRFRET: -6; TcdB GH inh: 1

How did CN(CC(=O)Nc1ccc(Cl)c(C(F)(F)F)c1)C(=O)CC1Sc2ccccc2NC1=O (centres undefined) do in these assays?
PriA SSB inh: -3; VHR inh abs: 12; Vc quorum ag: inactive; CCHF vOTU inh-1: 33*; PrPC TRFRET: 13; TcdB GH inh: -4; CCHF vOTU inh-2: -16

What do the screens show for `O=C(CSc1ccc(F)cc1)N1CCN(CCn2cccn2)CC1`?
PriA SSB inh: -3

Results for CC(=O)NC1=C(NC2CCS(=O)(=O)C2)C(=O)c2ccccc2C1=O (centres undefined) ?
PriA SSB inh: -5; VHR inh abs: 9; Vc quorum ag: 0; CCHF vOTU inh-1: 42*; PrPC TRFRET: -51; CCHF vOTU inh-2: 2
